Laboratory results reported in PubChem BioAssay.
Inconclusive results are not listed. Calls of active or inactive are those of the source.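 How the source made its calls, unless noted: active means percent response above a set limit, the screen-wide mean plus 3 SD (cut at about 130% in these data); inactive means the rest.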

Legend:
[1] = yeast TOR pathway RPL19A-GFP modulators, primary screen, cell-based, S. cerevisiae, multiplex flow cytometry (AID 1862; in the data active means percent of DMSO control GFP below about 86%;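 further: lower values mimic rapamycin by blocking the RPL19A rise seen in DMSO cells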); conditions: S. cerevisiae RPL19A-GFP strain, flow cytometry fluorescence, 3 h; at 10 µM; stronger effect = lower value
[2] = modulators of MEP2-GFP levels in yeast, primary screen, S. cerevisiae, multiplex flow cytometry (AID 1867;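 active means GFP response, as percent of the DMSO control, above the screen-wide mean plus 3 SD, about 139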;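 further: median GFP channel fluorescence of barcode-gated MEP2-GFP cells measured by flow cytometry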); conditions: S. cerevisiae MEP2-GFP strain, 3 h, at 10 µM, stronger effect = higher value, 100% means same as DMSO wells
[3] = modulators of CIT2-GFP expression in yeast, primary screen, S. cerevisiae, GFP fusion, multiplex flow cytometry (AID 1870); conditions: 3 h, at 10 µM, stronger effect = higher value;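 further: barcoded CIT2-GFP strain pooled with four other GFP strains with rapamycin as positive control; median GFP fluorescence per well over plate mean of DMSO wells so 100% = DMSO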
[4] = modulators of LAP4-GFP expression in yeast, primary screen, S. cerevisiae, multiplex flow cytometry (AID 1873;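 active means GFP signal, as percent of the solvent control, above the screen mean plus 3 SD, about 149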); conditions: 3 h, at 10 µM, stronger effect = higher value
[5] = modulators of AGP1-GFP expression in yeast TOR pathway, primary screen, cell-based, multiplex flow cytometry, S. cerevisiae (AID 1887;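 active means GFP signal above the screen-wide mean plus 3 SD, that is over about 124.5% of the solvent control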;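 further: AGP1-GFP fusion strain of S. cerevisiae within a five-strain barcoded multiplex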); conditions: 3 h, at 10 µM, stronger effect = higher value
[6] = inhibitors of CD8+ T cell-vesicle binding, pilot screen, LFA-1/ICAM-1 modulator project, MLPCN validation set, flow cytometry (AID 2523;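 active means response below a set limit, under 55% cells CD8-positive and vesicle-bound, and CD8 cells' 90th-percentile brightness under 279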;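 on vesicle binding response: mean PE anti-B7-1 fluorescence of CD8+ cells relative to row control; 100% = QL9-loaded vesicles with DMSO vehicle in the same plate row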); conditions: 2C mouse CD8+ T cells, at 7 µM, stronger effect = lower value; double positive events: measured here: CD8+/vesicle+ event percentage
[7] = molecular target: Integrin beta-1 (Homo sapiens) + Integrin alpha-4 (Homo sapiens) (UniProt P13612+P05556); assay: inhibition of HUTS-21 binding to VLA-4, pilot screen, VLA-4 allosteric modulator project, U937 cells, HUTS-21 mAb, flow cytometry, validation set (AID 2674;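 active means inhibition above 50%, about 3 SD of the validation set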;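 further: antibody binding induced by the VLA-4 ligand LDV present at three times its Kd; 0% = LDV ligand with antibody and no compound and 100% = antibody without LDV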); conditions: HUTS-21 LIBS mAb binding, at 6.7 µM, stronger effect = higher value, binding induced by LDV ligand
Integrin beta-1 (Homo sapiens) + Integrin alpha-4 (Homo sapiens), sequence (P05556 whole entry, looked up): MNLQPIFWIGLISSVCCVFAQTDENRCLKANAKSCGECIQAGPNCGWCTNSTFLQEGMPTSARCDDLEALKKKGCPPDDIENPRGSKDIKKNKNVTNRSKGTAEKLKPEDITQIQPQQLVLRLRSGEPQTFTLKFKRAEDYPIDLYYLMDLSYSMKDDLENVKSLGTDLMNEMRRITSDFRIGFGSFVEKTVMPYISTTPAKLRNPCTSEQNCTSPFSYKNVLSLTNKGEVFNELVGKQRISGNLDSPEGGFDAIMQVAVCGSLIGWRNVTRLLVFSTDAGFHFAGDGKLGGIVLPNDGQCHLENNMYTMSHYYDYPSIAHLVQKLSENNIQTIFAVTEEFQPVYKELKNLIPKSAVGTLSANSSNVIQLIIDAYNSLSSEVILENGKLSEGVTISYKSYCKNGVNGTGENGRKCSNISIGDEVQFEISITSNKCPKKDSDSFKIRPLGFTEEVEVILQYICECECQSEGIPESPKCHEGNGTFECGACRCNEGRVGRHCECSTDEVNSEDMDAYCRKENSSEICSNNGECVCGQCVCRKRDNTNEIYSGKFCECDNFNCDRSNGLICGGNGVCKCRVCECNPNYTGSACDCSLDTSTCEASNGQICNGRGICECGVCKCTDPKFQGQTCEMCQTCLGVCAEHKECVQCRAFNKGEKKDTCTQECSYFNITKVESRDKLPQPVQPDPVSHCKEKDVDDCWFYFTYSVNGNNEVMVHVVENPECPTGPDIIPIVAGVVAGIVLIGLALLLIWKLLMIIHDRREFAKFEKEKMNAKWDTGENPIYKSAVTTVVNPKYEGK
Integrin beta-1 (Homo sapiens) + Integrin alpha-4 (Homo sapiens), sequence (P13612 whole entry, looked up): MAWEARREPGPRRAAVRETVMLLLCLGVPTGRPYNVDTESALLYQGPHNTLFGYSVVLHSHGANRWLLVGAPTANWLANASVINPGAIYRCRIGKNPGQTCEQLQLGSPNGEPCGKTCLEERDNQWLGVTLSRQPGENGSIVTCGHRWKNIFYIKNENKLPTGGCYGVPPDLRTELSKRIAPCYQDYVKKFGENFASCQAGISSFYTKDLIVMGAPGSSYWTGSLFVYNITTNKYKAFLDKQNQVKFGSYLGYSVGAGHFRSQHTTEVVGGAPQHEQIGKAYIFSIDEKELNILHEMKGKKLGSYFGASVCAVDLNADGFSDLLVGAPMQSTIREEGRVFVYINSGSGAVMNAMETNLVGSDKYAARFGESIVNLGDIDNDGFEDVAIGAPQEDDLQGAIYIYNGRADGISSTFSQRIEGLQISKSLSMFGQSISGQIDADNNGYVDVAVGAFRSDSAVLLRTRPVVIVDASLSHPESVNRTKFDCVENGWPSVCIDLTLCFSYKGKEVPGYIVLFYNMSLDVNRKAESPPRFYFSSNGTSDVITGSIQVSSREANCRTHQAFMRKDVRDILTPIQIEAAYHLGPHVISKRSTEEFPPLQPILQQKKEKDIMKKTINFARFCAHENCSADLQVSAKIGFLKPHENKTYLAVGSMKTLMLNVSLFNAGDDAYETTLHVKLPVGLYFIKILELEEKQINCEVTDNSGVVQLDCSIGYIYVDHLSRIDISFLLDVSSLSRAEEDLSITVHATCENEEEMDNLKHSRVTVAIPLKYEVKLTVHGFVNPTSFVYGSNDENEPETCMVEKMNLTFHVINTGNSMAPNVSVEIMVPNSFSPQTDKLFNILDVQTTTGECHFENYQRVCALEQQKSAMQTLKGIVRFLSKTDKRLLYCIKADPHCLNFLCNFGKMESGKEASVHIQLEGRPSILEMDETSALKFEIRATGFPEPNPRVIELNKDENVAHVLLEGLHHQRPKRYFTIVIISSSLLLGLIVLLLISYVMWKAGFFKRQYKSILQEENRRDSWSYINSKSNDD

[8] = superoxide lowering in aged yeast cells, pilot screen, validation compound set (AID 2706;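 active means superoxide response below 65% of plate, a cut near 3 SD across the whole screen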;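 further: yeast exposed to compound for one week at 30 degrees C before staining; 100% = mean of all compound wells on the same plate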); conditions: S. cerevisiae aging, superoxide DHE fluorescence; at 10 µM; stronger effect = lower value
[9] = molecular target: Beta-adrenergic receptor kinase 1 (Homo sapiens) (UniProt P25098); assay: GRK2 binders displacing RNA aptamer, biochemical, validation, human GRK2, bead flow cytometry (AID 488806;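 active means aptamer binding inhibition above 30%, about 3 SD of noise from non-fluorescent compounds; inactive means inhibition at or below 30%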); conditions: bead-bound GRK2, FAM-aptamer displacement, at 10 µM, stronger effect = higher value
Beta-adrenergic receptor kinase 1 (Homo sapiens), sequence (P25098 whole entry, looked up): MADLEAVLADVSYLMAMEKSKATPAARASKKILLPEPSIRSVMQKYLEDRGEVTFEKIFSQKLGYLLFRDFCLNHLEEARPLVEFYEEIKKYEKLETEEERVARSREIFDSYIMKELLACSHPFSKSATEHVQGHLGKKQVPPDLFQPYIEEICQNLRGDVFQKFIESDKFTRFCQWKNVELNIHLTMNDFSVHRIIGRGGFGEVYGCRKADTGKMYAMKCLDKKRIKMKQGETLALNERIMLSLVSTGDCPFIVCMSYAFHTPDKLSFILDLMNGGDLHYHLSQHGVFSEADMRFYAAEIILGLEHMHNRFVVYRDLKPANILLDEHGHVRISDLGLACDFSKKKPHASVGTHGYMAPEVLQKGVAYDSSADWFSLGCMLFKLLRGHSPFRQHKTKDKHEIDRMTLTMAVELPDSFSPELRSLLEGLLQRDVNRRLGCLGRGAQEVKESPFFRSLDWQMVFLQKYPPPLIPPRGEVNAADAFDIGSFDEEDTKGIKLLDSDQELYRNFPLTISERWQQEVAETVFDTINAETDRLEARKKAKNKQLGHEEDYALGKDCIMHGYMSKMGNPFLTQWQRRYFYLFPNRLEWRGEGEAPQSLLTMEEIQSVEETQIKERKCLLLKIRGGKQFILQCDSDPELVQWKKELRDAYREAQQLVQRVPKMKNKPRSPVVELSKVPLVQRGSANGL

[10] = molecular target: Beta-2 adrenergic receptor (Homo sapiens) (UniProt P07550); assay: beta2AR agonists driving receptor internalization, pilot screen, cell-based, FAP fluorogen, flow cytometry, validation set (AID 504459;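 active means percent response above 42, roughly 3 SD of non-fluorescent test compounds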;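 further: agonist-driven loss of surface beta2AR via internalization measured by FAP dye flow cytometry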); conditions: Am2.2-beta2AR cells, FAP surface receptor flow cytometry; at 10 µM; stronger effect = higher value
Beta-2 adrenergic receptor (Homo sapiens), sequence (P07550 whole entry, looked up): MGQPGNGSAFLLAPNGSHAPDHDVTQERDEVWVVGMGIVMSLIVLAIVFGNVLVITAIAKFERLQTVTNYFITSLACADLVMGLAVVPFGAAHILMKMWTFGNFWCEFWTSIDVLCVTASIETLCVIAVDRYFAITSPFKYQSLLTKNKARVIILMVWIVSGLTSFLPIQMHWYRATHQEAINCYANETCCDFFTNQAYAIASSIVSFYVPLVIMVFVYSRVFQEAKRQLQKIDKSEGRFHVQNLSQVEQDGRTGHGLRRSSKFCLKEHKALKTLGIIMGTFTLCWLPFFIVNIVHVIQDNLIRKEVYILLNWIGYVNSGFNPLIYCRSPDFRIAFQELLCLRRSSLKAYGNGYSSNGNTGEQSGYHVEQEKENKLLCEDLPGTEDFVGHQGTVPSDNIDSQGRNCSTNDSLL

[11] = molecular target: AP-2 complex subunit beta (Homo sapiens) (UniProt P63010); assay: inhibitors of arrestin peptide binding to AP2, pilot screen, biochemical, validation set, GST-AP2 beads, flow cytometry (AID 504541;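 active means inhibition above 54%, about 3 SD of non-fluorescent compounds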;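 further: AP2 carries R879A mutation and is captured from E. coli lysate; bead-bound FITC arrestin peptide fluorescence measuring arrestin peptide binding to AP2; 0% = DMSO wells and 100% = excess unlabeled arrestin peptide control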); conditions: FITC arrestin peptide, at 10 µM, stronger effect = higher value, AP2 beta2 appendage fragment, R879A mutant
AP-2 complex subunit beta (Homo sapiens), sequence (P63010 whole entry, looked up, the tested form may be a part, one chain of several): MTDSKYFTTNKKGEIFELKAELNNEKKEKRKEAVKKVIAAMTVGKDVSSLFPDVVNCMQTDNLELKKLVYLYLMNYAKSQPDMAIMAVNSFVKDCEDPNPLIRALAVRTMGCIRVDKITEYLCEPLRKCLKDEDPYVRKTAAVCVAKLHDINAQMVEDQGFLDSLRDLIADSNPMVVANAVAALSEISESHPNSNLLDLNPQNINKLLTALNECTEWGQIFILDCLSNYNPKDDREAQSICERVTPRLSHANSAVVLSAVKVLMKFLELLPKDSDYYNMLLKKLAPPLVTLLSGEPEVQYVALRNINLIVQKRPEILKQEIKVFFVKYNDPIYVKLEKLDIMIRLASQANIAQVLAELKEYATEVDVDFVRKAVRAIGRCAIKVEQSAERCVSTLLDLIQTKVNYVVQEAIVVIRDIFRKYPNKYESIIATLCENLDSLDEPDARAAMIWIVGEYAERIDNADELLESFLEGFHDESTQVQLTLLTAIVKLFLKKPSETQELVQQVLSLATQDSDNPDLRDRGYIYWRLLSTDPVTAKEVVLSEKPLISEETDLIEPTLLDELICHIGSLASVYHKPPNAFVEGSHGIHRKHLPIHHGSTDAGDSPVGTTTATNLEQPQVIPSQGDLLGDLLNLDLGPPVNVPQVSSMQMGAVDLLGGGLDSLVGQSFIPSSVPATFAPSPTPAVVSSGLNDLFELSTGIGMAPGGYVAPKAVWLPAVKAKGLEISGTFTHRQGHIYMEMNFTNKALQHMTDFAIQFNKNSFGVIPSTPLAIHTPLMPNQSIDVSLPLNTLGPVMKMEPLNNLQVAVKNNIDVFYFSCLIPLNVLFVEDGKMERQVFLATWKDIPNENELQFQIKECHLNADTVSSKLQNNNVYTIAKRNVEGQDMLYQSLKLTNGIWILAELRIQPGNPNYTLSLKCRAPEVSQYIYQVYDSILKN

[12] = yeast V-ATPase proton transport modulators, S. cerevisiae, pHLuorin, HTS validation (AID 504600; in the data active means response above about 15%;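 further: plate controls were DMSO for no effect and reference compound for full effect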); conditions: S. cerevisiae pHLuorin cytosolic pH, at 10 µM, stronger effect = higher value
[13] = test system: anti-desmoglein-3 scFv antibody binding to human DSG3; assay: inhibitors of anti-DSG3 scFv binding to DSG3, pilot screen, biochemical, validation compound set, bead-based, flow cytometry (AID 588368;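 active means binding below the plate cutoff, the plate median minus 3 SD, with a reading above zero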;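 further: signal is the median channel fluorescence of bead-bound GFP antibody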); conditions: Protein G beads, DSG3-Fc, scFv-GFP binding, at 10 µM, stronger effect = lower value
[14] = inhibitors of fungal efflux pumps CDR1, CDR2, MDR1, pilot screen, validation compound set, multiplex, phenotypic (AID 588506;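 active means efflux inhibition above 0.42, the validation set average plus 4 SD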;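 further: Nile Red retained in cells so higher fluorescence means more efflux inhibition; 0 = negative control wells and 1 = enniatin B 25 µM full block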); conditions: S. cerevisiae pump-expressing triplex, Nile Red efflux flow cytometry; at 10 µM; stronger effect = higher value; the pumps come from Candida albicans
[15] = molecular target: ATP-binding cassette sub-family B member 6 (Homo sapiens) (UniProt Q9NP58); assay: ABCB6 transporter inhibitors, pilot screen, K562-ABCB6 cells, flow cytometry, validation set (AID 588550;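 active means inhibition above the screen-wide mean plus 3 SD, about 51%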;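 further: 0% = DMSO wells and 100% = benzethonium chloride 70 µM positive control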); conditions: K562-ABCB6 porphyrin accumulation, 1 h, at 10 µM, stronger effect = higher value
ATP-binding cassette sub-family B member 6 (Homo sapiens), sequence (Q9NP58 whole entry, looked up): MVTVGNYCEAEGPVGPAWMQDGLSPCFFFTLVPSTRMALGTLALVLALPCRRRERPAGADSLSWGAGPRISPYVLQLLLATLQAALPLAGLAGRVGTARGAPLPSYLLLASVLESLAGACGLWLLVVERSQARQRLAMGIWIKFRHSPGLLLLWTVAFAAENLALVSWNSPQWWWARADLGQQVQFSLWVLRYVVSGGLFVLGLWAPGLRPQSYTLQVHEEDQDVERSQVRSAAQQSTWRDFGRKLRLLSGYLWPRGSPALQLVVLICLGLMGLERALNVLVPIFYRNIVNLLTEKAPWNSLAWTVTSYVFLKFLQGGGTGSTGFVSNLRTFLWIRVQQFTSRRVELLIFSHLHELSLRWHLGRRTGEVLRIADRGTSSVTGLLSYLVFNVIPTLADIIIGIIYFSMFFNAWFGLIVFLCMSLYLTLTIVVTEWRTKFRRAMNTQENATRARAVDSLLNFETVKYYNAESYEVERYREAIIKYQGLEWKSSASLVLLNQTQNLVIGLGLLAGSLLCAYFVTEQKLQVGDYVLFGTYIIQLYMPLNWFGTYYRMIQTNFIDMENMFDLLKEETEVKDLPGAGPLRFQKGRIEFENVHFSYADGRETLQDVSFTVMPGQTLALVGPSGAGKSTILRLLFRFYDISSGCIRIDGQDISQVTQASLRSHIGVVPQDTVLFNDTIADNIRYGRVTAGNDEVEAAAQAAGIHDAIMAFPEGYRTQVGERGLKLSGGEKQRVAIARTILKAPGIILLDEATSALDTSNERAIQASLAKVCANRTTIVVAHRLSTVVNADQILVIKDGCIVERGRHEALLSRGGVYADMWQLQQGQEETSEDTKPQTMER

[16] = promoters of myeloid differentiation in arrested cells, primary screen, cell-based, GFP/MAC1 double positive, flow cytometry, validation set (AID 588685;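 active means differentiation response of at least 50%, scaled between solvent and reference control, from cells with both markers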;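 further: compound exposure lasts four days before antibody staining and flow analysis; 0% = DMSO wells and 100% = 5 µM fulvestrant positive control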); conditions: ER-HoxA9 marrow cells, stronger effect = higher value, normalized: vehicle 0, fulvestrant 100

O=C(O)COc1ccc2occ(C(=O)c3ccccc3)c2c1
63.9%: double positive events [6]
inactive: percent of DMSO control GFP [1] 99.8% | GFP response vs DMSO [2] 106% | percent response of DMSO control [3] 101% | GFP response vs DMSO [4] 96% | GFP response, % of DMSO [5] 92.9% | vesicle binding response [6] 180% | inhibition [7] 15.1% | superoxide response (% of plate) [8] 107% | aptamer binding inhibition [9] 4% | response [10] -5% | inhibition [11] 0.98% | response [12] 0.64% | binding (% of control) [13] 94.2% | efflux inhibition (fraction of control) [14] -0.17 | inhibition [15] 3% | differentiation response [16] 7.09%

COc1cc(C2C(C(C)=O)=C(O)C(=O)N2c2ccc(C)cc2)ccc1O (stereo not drawn)
57.9%: double positive events [6]
inactive: percent of DMSO control GFP [1] 100% | GFP response vs DMSO [2] 104% | percent response of DMSO control [3] 100% | GFP response vs DMSO [4] 97.3% | GFP response, % of DMSO [5] 97.5% | vesicle binding response [6] 75.1% | inhibition [7] -16% | superoxide response (% of plate) [8] 107% | aptamer binding inhibition [9] 3% | response [10] -1.25% | inhibition [11] 51.5% | response [12] -8.34% | binding (% of control) [13] 95.1% | efflux inhibition (fraction of control) [14] -0.17 | inhibition [15] -2% | differentiation response [16] 17.8%

CC(NC(=O)c1ccc(N2CCNCC2)c([N+](=O)[O-])c1)C12CC3CC(CC(C3)C1)C2 (stereo not drawn)
56.9%: double positive events [6]
inactive: percent of DMSO control GFP [1] 92.8% | GFP response vs DMSO [2] 111% | percent response of DMSO control [3] 101% | GFP response vs DMSO [4] 114% | GFP response, % of DMSO [5] 92.6% | vesicle binding response [6] 87.2% | inhibition [7] 9.13% | superoxide response (% of plate) [8] 101% | aptamer binding inhibition [9] -1% | response [10] -1.73% | inhibition [11] -4.72% | response [12] 0.8% | binding (% of control) [13] 98.2% | efflux inhibition (fraction of control) [14] -0.1 | inhibition [15] 7% | differentiation response [16] -23.2%

CC1(C)Cc2ccccc2-c2nc(-c3ccccc3)oc(=O)c21
inactive: percent of DMSO control GFP [1] 102% | GFP response vs DMSO [2] 94.7% | percent response of DMSO control [3] 96.4% | GFP response vs DMSO [4] 107% | GFP response, % of DMSO [5] 112% | vesicle binding response [6] 149% | inhibition [7] 2.29% | superoxide response (% of plate) [8] 89.6% | aptamer binding inhibition [9] 4% | response [10] -10.1% | inhibition [11] -10.6% | response [12] -7.89% | binding (% of control) [13] 98.8% | efflux inhibition (fraction of control) [14] 0.08 | inhibition [15] 7% | differentiation response [16] -0.06%
63.3%: double positive events [6]

Cc1cc(=O)[nH]c(=S)[nH]1
64.4%: double positive events [6]
inactive: percent of DMSO control GFP [1] 97% | GFP response vs DMSO [2] 109% | percent response of DMSO control [3] 106% | GFP response vs DMSO [4] 79.2% | GFP response, % of DMSO [5] 96.6% | vesicle binding response [6] 223% | inhibition [7] 12.3% | superoxide response (% of plate) [8] 113% | aptamer binding inhibition [9] -9% | response [10] -11.1% | inhibition [11] -0.05% | response [12] 0.42% | binding (% of control) [13] 104% | efflux inhibition (fraction of control) [14] 0.12 | inhibition [15] 12% | differentiation response [16] 0.82%

CCOC(=O)c1c(O)c2c([nH]c1=O)CCCC2
inactive: percent of DMSO control GFP [1] 100% | GFP response vs DMSO [2] 91.9% | percent response of DMSO control [3] 101% | GFP response vs DMSO [4] 102% | GFP response, % of DMSO [5] 96% | vesicle binding response [6] 109% | inhibition [7] -34.6% | superoxide response (% of plate) [8] 101% | aptamer binding inhibition [9] 3% | response [10] -11% | inhibition [11] 17.2% | response [12] -2.71% | binding (% of control) [13] 99.3% | efflux inhibition (fraction of control) [14] 0.01 | inhibition [15] 9% | differentiation response [16] 5.6%
69.7%: double positive events [6]

CCc1cc2c(=O)c(-c3nc(C)cs3)coc2cc1OC(C)C(=O)NCCO (stereo not drawn)
inactive: percent of DMSO control GFP [1] 90.2% | GFP response vs DMSO [2] 129% | percent response of DMSO control [3] 107% | GFP response vs DMSO [4] 86.4% | GFP response, % of DMSO [5] 92.4% | vesicle binding response [6] 143% | inhibition [7] 9.37% | superoxide response (% of plate) [8] 95.6% | aptamer binding inhibition [9] 3% | response [10] 8.19% | inhibition [11] -0.76% | response [12] -0.12% | binding (% of control) [13] 101% | efflux inhibition (fraction of control) [14] -0.2 | inhibition [15] 10% | differentiation response [16] -4.09%
62.3%: double positive events [6]

COc1ccc(CN2CCC(=O)NC2=O)cc1
inactive: percent of DMSO control GFP [1] 102% | GFP response vs DMSO [2] 105% | percent response of DMSO control [3] 97.7% | GFP response vs DMSO [4] 105% | GFP response, % of DMSO [5] 96.5% | vesicle binding response [6] 170% | inhibition [7] 3.67% | superoxide response (% of plate) [8] 101% | aptamer binding inhibition [9] -2% | response [10] -1.29% | inhibition [11] 33.2% | response [12] -0.38% | binding (% of control) [13] 81.3% | efflux inhibition (fraction of control) [14] 0.08 | inhibition [15] 2%
59.9%: double positive events [6]
active: differentiation response [16] 116%

COc1cc2c(cc1NCc1ccc3c(c1)OCO3)oc1ccccc12
inactive: percent of DMSO control GFP [1] 99.6% | GFP response vs DMSO [2] 133% | percent response of DMSO control [3] 112% | GFP response vs DMSO [4] 88% | GFP response, % of DMSO [5] 89.4% | vesicle binding response [6] 167% | inhibition [7] 1.61% | superoxide response (% of plate) [8] 99.1% | aptamer binding inhibition [9] 0% | response [10] 4.3% | inhibition [11] 47.4% | response [12] 8.06% | binding (% of control) [13] 103% | efflux inhibition (fraction of control) [14] 0.37 | inhibition [15] 0% | differentiation response [16] 8.19%
64%: double positive events [6]
